This passage reports growth inhibition results from PubChem BioAssay (NCI).

Each structure is given as a SMILES string. About 79,000 compounds went through this panel and 15% of them were active in at least one assay; those are over-represented in the sample as a whole. Unmarked numbers belong to inactive results. Calls of active or inactive are those of the source. No stated cut-off is given here; in the data, active means growth inhibition above about 70%; inactive means the rest.

A short description of test [1]: NCI Yeast Anticancer Drug Screen. Data for the rad50 strain (AID 155).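 Further: 0% = growth of vehicle-only cultures of the same strain.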 The following applies: S. cerevisiae rad50 strain growth inhibition, active compounds read high. In outline:
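Cells are treated with compound, grown, and their growth is then scored against vehicle-only cultures of the same repair-deficient yeast strain.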

Test [2] is described as follows: NCI Yeast Anticancer Drug Screen. Data for the mec2-1 strain (AID 157). The following applies: S. cerevisiae mec2-1 strain, active compounds read high. In outline: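 Mutant yeast (mec2-1) grown with compound; growth inhibition relative to vehicle control reported.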
Test [3] in a line: NCI Yeast Anticancer Drug Screen. Data for the sgs1 mgt1 strain (AID 161).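 Further: 0% = growth of cultures given vehicle only.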 The following applies: S. cerevisiae sgs1 mgt1 strain, active compounds read high. In outline:
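Growth of a repair-deficient yeast mutant was monitored after compound treatment and expressed as inhibition relative to vehicle-treated cultures.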

Test [4] can be described thus: NCI Yeast Anticancer Drug Screen. Data for the cln2 rad14 strain (AID 165).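 Further: 0% = growth equal to vehicle treated cultures.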 The following applies: S. cerevisiae cln2 rad14 strain, active compounds read high. In outline: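 Readout is yeast growth inhibition versus vehicle-treated controls, using a strain with cln2 and rad14 alterations exposed to compound.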
Test [5] can be described thus: NCI Yeast Anticancer Drug Screen. Data for the bub3 strain (AID 167). Particulars: S. cerevisiae bub3 mutant strain, active compounds read high. In outline:
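Part of a panel of yeast mutants defective in DNA damage repair or cell cycle regulation. Each strain is grown with compound, and inhibition is calculated relative to solvent-treated cultures.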

Test [6] is described as follows: NCI Yeast Anticancer Drug Screen. Data for the mlh1 rad18 strain (AID 175). The following applies: S. cerevisiae mlh1 rad18 strain growth inhibition, active compounds read high. In outline:
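Genetically defined yeast (DNA repair-deficient) exposed to compounds; growth inhibition determined relative to vehicle.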

The mark [7] stands for this setting: at 5.0 µM (retest, dose inferred, filed as 0.5).
[8] abbreviates: at 50.0 µM (retest, dose inferred, filed as 5.0).

For the compound `Cc1cc(=O)n(-c2ccc(F)cc2)n1C`, the growth inhibition is 1% in test [1] (setting [7]); 0% in test [1] (setting [8]); 30.9% in test [1] (at 50.0 µM); -6% in test [2] (setting [7]); 1% in test [2] (setting [8]); -5.7% in test [2] (at 50.0 µM). The growth inhibition in test [3] (setting [7]) is 0%; in test [3] (setting [8]), 2%; in test [3] (at 50.0 µM) it was 31.7%; in test [4] (setting [7]), 3%; in test [4] (setting [8]), 15%; in test [4] (at 50.0 µM) it was 22.9%. The growth inhibition in test [5] (setting [7]) was 0%; in test [5] (setting [8]), -2%; in test [5] (at 50.0 µM), 25.4%; in test [6] (setting [7]), 2%; in test [6] (setting [8]), -16%; in test [6] (at 50.0 µM) it was -23.6%.

As to `COc1ccc(C(c2c(O)c3ccccc3oc2=O)N2CCOCC2)c(OC)c1` (configuration not stated), the growth inhibition in test [1] (setting [7]) was -4%; in test [1] (setting [8]) it was 3%; in test [1] (at 50.0 µM), 33.4%; in test [2] (setting [7]), -6%; in test [2] (setting [8]) it was 19%; in test [2] (at 50.0 µM), 23.1%. The growth inhibition was -4% in test [3] (setting [7]); 4% in test [3] (setting [8]); 35.6% in test [3] (at 50.0 µM); 3% in test [4] (setting [7]); -3% in test [4] (setting [8]); 20.3% in test [4] (at 50.0 µM). For the same compound, the growth inhibition is -2% in test [5] (setting [7]); 0% in test [5] (setting [8]); 69.2% in test [5] (at 50.0 µM); -7% in test [6] (setting [7]); -3% in test [6] (setting [8]); 43.4% in test [6] (at 50.0 µM).

`CC1=C(Br)S(=O)(=O)N(c2ccccc2)C(CBr)=C1Br`: the growth inhibition was 57% in test [1] (setting [7]); 95% (active) in test [1] (setting [8]); 19.8% in test [1] (at 50.0 µM); 41% in test [2] (setting [7]); 97% (active) in test [2] (setting [8]); 18.1% in test [2] (at 50.0 µM). Moreover, the growth inhibition is 81% (active) in test [3] (setting [7]); 99% (active) in test [3] (setting [8]); 16.9% in test [3] (at 50.0 µM); 26% in test [4] (setting [7]); 95% (active) in test [4] (setting [8]); 5.05% in test [4] (at 50.0 µM). The growth inhibition in test [5] (setting [7]) was 53%; in test [5] (setting [8]), 96% (active); in test [5] (at 50.0 µM), 27.7%; in test [6] (setting [7]) it was 70% (active); in test [6] (setting [8]), 93% (active); in test [6] (at 50.0 µM) it was 50.1%.

Regarding `CCCCCCCCCCCCCCCCOC(=O)C[n+]1cccc(C(N)=O)c1`, the growth inhibition in test [1] (setting [7]) was 2%; in test [1] (setting [8]) it was 50%; in test [1] (at 50.0 µM) it was 89.8% (active); in test [2] (setting [7]), 8%; in test [2] (setting [8]), 85% (active); in test [2] (at 50.0 µM), 94.4% (active). Also, the growth inhibition was 27% in test [3] (setting [7]); 92% (active) in test [3] (setting [8]); 97.2% (active) in test [3] (at 50.0 µM); -5% in test [4] (setting [7]); 22% in test [4] (setting [8]); 36% in test [4] (at 50.0 µM). In addition, the growth inhibition was -1% in test [5] (setting [7]); 79% (active) in test [5] (setting [8]); 73% (active) in test [5] (at 50.0 µM); 42% in test [6] (setting [7]); 82% (active) in test [6] (setting [8]); 92.3% (active) in test [6] (at 50.0 µM).

Consider `OC(c1ccccc1)c1cccc(Br)c1` (configuration not stated), for which the growth inhibition in test [1] (setting [7]) is -2%; in test [1] (setting [8]), 67%; in test [1] (at 50.0 µM) it was 76.5% (active); in test [2] (setting [7]) it was -11%; in test [2] (setting [8]) it was 77% (active); in test [2] (at 50.0 µM), 59.8%. The growth inhibition is -13% in test [3] (setting [7]); 55% in test [3] (setting [8]); 52.9% in test [3] (at 50.0 µM); -1% in test [4] (setting [7]); 48% in test [4] (setting [8]); 42.6% in test [4] (at 50.0 µM). In addition, the growth inhibition was -3% in test [5] (setting [7]); 68% in test [5] (setting [8]); 30.1% in test [5] (at 50.0 µM); 14% in test [6] (setting [7]); 77% (active) in test [6] (setting [8]); 87.2% (active) in test [6] (at 50.0 µM).

Regarding `Cc1cnc(C#N)c(C#N)n1`, the growth inhibition is 2% in test [1] (setting [7]); 10% in test [1] (setting [8]); 35.6% in test [1] (at 50.0 µM); -1% in test [2] (setting [7]); 8% in test [2] (setting [8]); 5.9% in test [2] (at 50.0 µM). Moreover, the growth inhibition in test [3] (setting [7]) was 2%; in test [3] (setting [8]), 7%; in test [3] (at 50.0 µM), 9.95%; in test [4] (setting [7]) it was 0%; in test [4] (setting [8]) it was 7%; in test [4] (at 50.0 µM), 12.2%. The growth inhibition in test [5] (setting [7]) is -1%; in test [5] (setting [8]) it was -1%; in test [5] (at 50.0 µM), 13.2%; in test [6] (setting [7]), -3%; in test [6] (setting [8]) it was 3%; in test [6] (at 50.0 µM) it was 18.1%.

As for `O=[N+]([O-])c1ccc2c(c1)N([O-])C1(CCCCC1)[N+]2=O`, the growth inhibition in test [1] (setting [7]) was 25%; in test [1] (setting [8]) it was 99% (active); in test [1] (at 50.0 µM) it was 89% (active); in test [2] (setting [7]), 24%; in test [2] (setting [8]), 99% (active); in test [2] (at 50.0 µM) it was 92.9% (active). The growth inhibition in test [3] (setting [7]) is 23%; in test [3] (setting [8]), 97% (active); in test [3] (at 50.0 µM), 91.2% (active); in test [4] (setting [7]), 22%; in test [4] (setting [8]), 98% (active); in test [4] (at 50.0 µM) it was 88% (active). In addition, the growth inhibition in test [5] (setting [7]) was 10%; in test [5] (setting [8]), 98% (active); in test [5] (at 50.0 µM) it was 91.1% (active); in test [6] (setting [7]) it was 37%; in test [6] (setting [8]), 99% (active); in test [6] (at 50.0 µM), 88.4% (active).

With `c1ccc(-c2cc(Nc3ccc4c(c3)OCO4)c3cc(C4CCCCC4)ccc3n2)cc1`, the growth inhibition in test [1] (setting [7]) was 10%; in test [1] (setting [8]), 95% (active); in test [1] (at 50.0 µM), 79% (active); in test [2] (setting [7]), 6%; in test [2] (setting [8]) it was 96% (active); in test [2] (at 50.0 µM), 83.9% (active). Moreover, the growth inhibition is 27% in test [3] (setting [7]); 97% (active) in test [3] (setting [8]); 96.7% (active) in test [3] (at 50.0 µM); -8% in test [4] (setting [7]); 93% (active) in test [4] (setting [8]); 60.4% in test [4] (at 50.0 µM). Besides, the growth inhibition was 4% in test [5] (setting [7]); 96% (active) in test [5] (setting [8]); 41.2% in test [5] (at 50.0 µM); 7% in test [6] (setting [7]); 94% (active) in test [6] (setting [8]); 98.2% (active) in test [6] (at 50.0 µM).

On to `O=[N+]([O-])c1ccc(C2=C[P+](c3ccccc3)(c3ccccc3)C=C(c3ccccc3)O2)cc1`, for which the growth inhibition in test [1] (setting [7]) was 29%; in test [1] (setting [8]), 97% (active); in test [1] (at 50.0 µM) it was 91% (active); in test [2] (setting [7]), 21%; in test [2] (setting [8]), 98% (active); in test [2] (at 50.0 µM), 90.4% (active). For the same compound, the growth inhibition in test [3] (setting [7]) is 18%; in test [3] (setting [8]) it was 99% (active); in test [3] (at 50.0 µM) it was 85.2% (active); in test [4] (setting [7]) it was 30%; in test [4] (setting [8]), 98% (active); in test [4] (at 50.0 µM) it was 86.4% (active). Further, the growth inhibition in test [5] (setting [7]) is 45%; in test [5] (setting [8]), 98% (active); in test [5] (at 50.0 µM), 92.2% (active); in test [6] (setting [7]), 22%; in test [6] (setting [8]), 97% (active); in test [6] (at 50.0 µM), 92.2% (active).
